An excerpt weighted towards active compounds, which were near 2.6% of everything screened.
ClpP mod: qHTS Assay for Activators of ClpP; ATP-dependent Clp protease proteolytic subunit (Bacillus subtilis (strain 168)), P80244; purified B. subtilis ClpP, FRET peptide cleavage, 20 min; Potency, µM (highest dose often 57.5 µM), for inactives: top-dose activity change, negative = active; 340,000 compounds, 1.9% hits; active = well fitted falling curve with a large enough effect; inconclusive = small, poorly fitted or top-dose-only effect; inactive = no such curve, though single readings can be large or run the other way; note: potency is the fitted concentration of half-maximal effect; the source files actives as falling curves though it sought activators and does not explain the sign; nearly all actives have a fitted effect of over 65% in size
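Buffer: 100 mM Tris/HCl pH8, 100 mM KCl, 0.05% low protease BSA, 2.5% glycerol, 0.01% Tween-20. ClpP 10 microg/mL final; 20 min RT; delta FRET normalized to ADEP and DMSO controls.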
KCNH2 WT inh: qHTS for Inhibitors of KCHN2 3.1: Wildtype qHTS; Voltage-gated inwardly rectifying potassium channel KCNH2 (Homo sapiens), Q12809; U2OS, BacMam KCNH2, thallium flux FluxOr; active compounds read low; activity change, % at 1.84 µM; 340,000 compounds, 0.37% hits;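 active = maximum activity change below -70%; inconclusive = maximum activity change between -70% and -50%; inactive = maximum activity change above -50%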; note: % is set by controls: 0 for no effect and ±100 for the full control effect
Target sequence (Q12809 whole entry, looked up): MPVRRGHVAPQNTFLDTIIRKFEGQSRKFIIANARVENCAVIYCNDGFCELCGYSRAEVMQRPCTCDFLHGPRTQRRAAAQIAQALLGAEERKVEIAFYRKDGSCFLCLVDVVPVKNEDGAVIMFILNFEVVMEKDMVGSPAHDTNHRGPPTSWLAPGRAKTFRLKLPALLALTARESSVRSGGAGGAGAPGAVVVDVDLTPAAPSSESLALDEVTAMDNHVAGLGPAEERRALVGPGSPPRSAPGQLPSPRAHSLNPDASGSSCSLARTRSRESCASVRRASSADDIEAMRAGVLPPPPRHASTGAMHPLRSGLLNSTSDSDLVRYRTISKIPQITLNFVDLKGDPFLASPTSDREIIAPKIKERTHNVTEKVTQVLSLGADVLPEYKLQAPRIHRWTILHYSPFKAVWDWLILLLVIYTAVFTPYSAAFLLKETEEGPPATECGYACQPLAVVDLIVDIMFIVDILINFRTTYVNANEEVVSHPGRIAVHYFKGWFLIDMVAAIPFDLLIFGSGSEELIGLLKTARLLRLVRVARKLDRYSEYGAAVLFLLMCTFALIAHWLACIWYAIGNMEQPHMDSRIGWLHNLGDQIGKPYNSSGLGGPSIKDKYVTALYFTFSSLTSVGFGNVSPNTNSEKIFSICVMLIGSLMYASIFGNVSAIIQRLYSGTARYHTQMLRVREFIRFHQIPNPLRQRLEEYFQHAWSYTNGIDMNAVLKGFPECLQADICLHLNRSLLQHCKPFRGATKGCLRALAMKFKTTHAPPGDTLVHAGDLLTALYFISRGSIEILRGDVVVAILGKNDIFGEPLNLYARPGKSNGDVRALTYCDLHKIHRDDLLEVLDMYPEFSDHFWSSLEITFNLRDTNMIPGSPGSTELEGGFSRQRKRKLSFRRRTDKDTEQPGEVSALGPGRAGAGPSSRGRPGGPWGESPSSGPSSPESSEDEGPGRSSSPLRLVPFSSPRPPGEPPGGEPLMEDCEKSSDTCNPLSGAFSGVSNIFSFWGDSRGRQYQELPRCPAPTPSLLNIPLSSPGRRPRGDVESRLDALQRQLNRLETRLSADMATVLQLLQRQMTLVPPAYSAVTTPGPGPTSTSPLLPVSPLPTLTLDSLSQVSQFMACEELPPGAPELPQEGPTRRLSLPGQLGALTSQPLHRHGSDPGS
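U2OS cells were transduced with wild-type KCNH2 virus (2.03 x 10^8 / mL) for 4 h at room temperature, then cultured overnight at 37 C. Thallium flux was read with FluxOr dye. Rate constants were normalized to DMSO controls.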
TRPV1 PAM: HTS Assay for Compounds that Act as Potentiators of the Vanilloid Receptor 1 | AID 540277, 2011 | TRPV1-expressing cells, Fluo-8 calcium influx, capsaicin EC20 potentiation | potentiation, % at 8.33 µM | 320,000 compounds, 0.02% hits | Transient receptor potential cation channel subfamily V member 1 (Homo sapiens), Q8NER1; in the data active = potentiation above about 80%; inconclusive = between about 30% and that limit; note: 0% is about no effect
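TRPV1-expressing cells were cultured overnight at 35.5C and loaded with Fluo-8 calcium dye for 40 to 90 min at room temperature. After a 10 s baseline, compound was added and calcium influx was read kinetically for 3 min (ex 480/em 520 nm).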
KCNH2 3.1 inh: qHTS for Inhibitors of KCHN2 3.1: Mutant qHTS. activity change, % (tested at about 1.8 µM). AID 720553, 2013. U2OS KCNH2 3.1, thallium flux FluxOr; active compounds read low. Potassium voltage-gated channel subfamily H member 2, brain isoform KCNH2 3.1 (human). 340,000 compounds, 0.95% hits;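 active = maximum activity change below -70%; inconclusive = maximum activity change from -70% to -50%; inactive = maximum activity change above -50%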;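 note: thallium influx rate constant from kinetic fluorescence after stimulation buffer; % is set by controls: 0 for no effect and ±100 for the full control effect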
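Channel expression came from 3.1 mutant virus (1.77 x 10^8 /mL) applied to suspended U2OS cells for 4 h. Flux was tracked with FluxOr dye plus Red40 quencher, and kinetic rate constants normalized to controls.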
TRPV1 ag: HTS Assay for Compounds that Act as Agonists of the Vanilloid Receptor 1; AID 540275, 2011; activation, % at 8.33 µM; 320,000 compounds, 0.19% hits; Transient receptor potential cation channel subfamily V member 1 (Homo sapiens), Q8NER1; TRPV1-expressing cells, Fluo-8 calcium influx, agonist mode; in the data active = activation above about 80%; inconclusive = between about 30% and that limit; note: 0% is about no effect
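Fluo-8 calcium influx in TRPV1-expressing cells, kinetic read (ex 480/em 520 nm). Compound added and read 3 min for agonist activity, followed by capsaicin at EC20 final and 2 min further read for enhancement.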
p53 reactivation: qHTS assay for re-activators of p53 using a Luc reporter | H1299 p53-A138V BP100-luciferase reporter, luminescence, 24 h | Potency, µM (doses to about 92.2 µM), inactives show at the highest dose activity change, positive = activation, hits mostly activators | 320,000 compounds, 0.063% hits; active = well fitted activation curve with a large enough effect; inconclusive = small, poorly fitted or top-dose-only effect; inactive = no such curve, though single readings can be large or run the other way; note: potency is the fitted concentration of half-maximal effect; % of control where 0% means no effect; nearly all actives have a fitted effect of over 45% in size
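H1299 (p53-null), stable ts p53-A138V + BP100-Luc; 1000 cells/well, Opti-MEM/10% FBS; cpd 4 pt, 1:5; 24 h, 37 deg C, 5% CO2; detection reagent 10 min RT; luminescence.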
* = called active by the depositor; ? = inconclusive; · = not tested or not shown.

SMILES	ClpP mod	KCNH2 WT inh	TRPV1 PAM	KCNH2 3.1 inh	TRPV1 ag	p53 reactivation
CCn1c(=O)c(=O)[nH]c2cc(C(=O)Nc3ccc(S(=O)(=O)N4CCCC4)cc3)ccc21	-20.5%	1.2	3.9	0.6	-0.3	-6.3%
CCOc1ccc(S(=O)(=O)Nc2cc(Cl)ccc2OC)c2cccnc12	-2.1%	·	·	·	·	·
COc1cc2[nH]c(=O)n(CCC(=O)N3CCC(N4CCCCC4)CC3)c(=O)c2cc1OC	31.6µM*	-6.9	7.1	-5.2	-2.2	-11.7%
O=C1CN(C(=O)c2ccc(S(=O)(=O)N3CCCC3)cc2)C(c2ccc(F)cc2)c2cc(Br)ccc2N1 (configuration not stated)	-3.4%	·	·	·	·	·
COc1ccc(NC(=O)NCCCN2CCc3ccccc3C2)cc1	0.3%	33.0	-22.8	-4.7	?	4.9%
COCCn1c(SCC(=O)c2ccc(C)cc2)nc2cc(C(=O)NC3CCCC3)ccc2c1=O	-1.2%	·	·	·	·	·
CC1CCC(N2CCN(c3ccc([N+](=O)[O-])cc3)CC2)CC1 (configuration not stated)	-3.0%	?	-22.4	-111.6*	2.6	-6.5%
O=c1nc2ccccc2c2n1CC(CN1CCN(Cc3ccccc3)CC1)N2 (configuration not stated)	15.8µM*	27.5	5.3	-0.2	0.0	-20.8%
O=C(COc1ccccc1)NCC(c1ccco1)N1CCN(c2ccccc2F)CC1 (configuration not stated)	1.78µM*	-11.7	-4.5	1.4	21.7	-6.5%
CCn1c(CSc2nc3ccccc3[nH]2)nc2cc(C(=O)O)ccc21	35.5µM*	-2.8	-0.7	-6.7	0.9	-0.9%
Cc1ccc(S(=O)(=O)N2CCCN(C(C)c3nc4ccccc4c(=O)[nH]3)CC2)cc1 (configuration not stated)	-6.1%	-280.2*	2.9	-1.2	3.7	-6.6%
O=C(CN1CCC(n2nnc3cc(C(F)(F)F)ccc32)CC1)Nc1ccc2c(c1)CCC2	-4.1%	-44.9	-0.8	-77.6*	3.5	-1.2%
CN(CC(=O)Nc1ccccc1Br)C(=O)c1ccncc1	1.1%	1.8	3.9	-104.6*	-9.1	2.7%
CN(C)c1ccc(/C=C/c2cnnc3ccccc23)cc1	-1.2%	·	·	·	·	·
Cc1cccc(NS(=O)(=O)c2cccs2)n1	20µM*	3.7	7.5	11.6	-1.1	4.3%
Cc1ccc(C)c(Nc2nc3c(S(=O)(=O)c4ccc(Br)cc4)nnn3c3ccsc23)c1	28.2µM*	·	·	·	·	·
CC(C)c1ccc(Nc2nc3c(S(=O)(=O)c4ccc(Br)cc4)nnn3c3ccsc23)cc1	-29.2%	·	·	·	·	·
C#CCNC(=O)C[C@@H]1C[C@@]2(C(=O)OCC)CCCC=C2N(CCCCCCCC)C1=O	1.1%	·	·	·	·	·
COC(=O)c1ccccc1NC(=O)C1CCCCC1C(=O)O (configuration not stated)	28.2µM*	-21.8	1.8	-0.3	1.5	-4.1%
CC(NC(=O)c1ccc2c(c1)CCN2S(=O)(=O)c1ccccc1)c1ccccc1 (configuration not stated)	0.2%	·	·	·	·	·
Cc1cccc(Nc2nnc(SCC3CCCCO3)s2)c1C (configuration not stated)	10µM*	-0.4	-4.8	-3.1	-2.1	?
CC(C)(C)C(=O)Nc1cc2nn(-c3ccccc3)nc2cc1Cl	28.2µM*	-5.4	-11.2	-14.4	13.0	-3.6%
COC(=O)c1ccccc1NC(=O)c1cc2sccc2n1C	31.6µM*	5.9	1.7	-2.4	7.8	9.1%
N#Cc1nc(-c2ccco2)oc1N1CCCC1	?	5.8	-6.1	-16.7	3.2	-8.7%
OC[C@@H]1CN(Cc2ccc3c(c2)OCO3)C[C@H](n2cnc3c(N4CCN(c5ccccc5)CC4)ncnc32)O1	-11.3%	·	·	·	·	·
